# CYP2C9 inhib: inhibitors of human CYP2C9; CYP2C9 Supersomes, luciferin-H conversion, luminescence; inhibition, % at 5 µM; actives 20% (n = 96,000); AID 777;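 active = blocking of liver enzyme CYP2C9 beyond about 50% at 5 µM, limit read from the data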
# CYP2C9 act: CYP2C9 (human) activation; recombinant CYP2C9, luciferin-H conversion, luminescence; hits give high values; factor 1 = untreated enzyme, 0 = blocked; AID 1024; P11712; activation factor at 5 µM; actives 1.4% (n = 96,000);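 active = activation factor of 2 or more for CYP2C9 at a 5 µM dose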;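 also: 0 = sulfaphenazole-blocked wells and 1 = vehicle-only wells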
# PostGolgi yeast: growth inhibition of a yeast mutant, post-Golgi transport screen; post-Golgi transport phenotypic cell assay; inhibition, % at 10 µM; actives 0.9% (n = 98,000);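 also: yeast cells grown in 1536-well plates; yeast grown about 18 h at 30C before absorbance read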
# PostGolgi ctrl: yeast control strain growth, post-Golgi counter-screen | efflux-deficient yeast background strain, growth absorbance A615, 16 h | inhibition, % at 10 µM | actives 5% (n = 98,000) | AID 738
# CYP2C19 inhib: blocks human cytochrome P450 2C19 | P33261 | CYP2C19 Supersomes, luciferin-H EGE luminescence, 30 min | inhibition, % at 5 µM | actives 21% (n = 96,000) | AID 778;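 active = CYP2C19 inhibition above a set limit at 5 µM in the primary screen, cut at about 50% in these data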;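 also: plate controls were negative control wells for no effect and 2.5 mM tranylcypromine positive control for full effect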
# Target sequence (P33261 whole entry, looked up): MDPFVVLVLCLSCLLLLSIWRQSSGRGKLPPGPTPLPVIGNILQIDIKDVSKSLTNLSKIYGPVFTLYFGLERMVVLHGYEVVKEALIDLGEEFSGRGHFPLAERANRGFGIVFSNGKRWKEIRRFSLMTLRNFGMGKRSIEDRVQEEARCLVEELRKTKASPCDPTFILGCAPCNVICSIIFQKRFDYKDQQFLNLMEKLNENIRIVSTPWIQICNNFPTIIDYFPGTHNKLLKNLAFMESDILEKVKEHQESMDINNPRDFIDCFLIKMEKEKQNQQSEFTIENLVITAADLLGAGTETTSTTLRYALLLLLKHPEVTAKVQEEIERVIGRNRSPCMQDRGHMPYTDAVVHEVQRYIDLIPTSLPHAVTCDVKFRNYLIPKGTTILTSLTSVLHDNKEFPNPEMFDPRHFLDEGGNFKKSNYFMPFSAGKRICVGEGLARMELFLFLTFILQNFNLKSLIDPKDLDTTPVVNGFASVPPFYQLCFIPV
# CYP2C19 act: activators of human cytochrome P450 2C19; P33261; recombinant CYP2C19, luciferin-H EGE luminescence; hits give high values; 0 = fully inhibited enzyme, 1 = untreated enzyme; activation factor at 5 µM; 96,000 tested, under 10 active; AID 1025;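 active = activation factor of at least 2 at 5 µM in the primary screen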;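 also: 0 = wells with 2.5 mM tranylcypromine and 1 = vehicle-only wells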
# Numbers without * were called inactive; . = not tested or not shown. Compounds with a hit are over-represented: about 32% of the library has one in this group of screens. Rule as the data show it, unless noted: active = inhibition above about 30%; inactive = the rest.
SMILES,CYP2C9 inhib,CYP2C9 act,PostGolgi yeast,PostGolgi ctrl,CYP2C19 inhib,CYP2C19 act
Cc1[nH]nc(N=CC2=C(O)CC(C)(C)CC2=O)c1-c1ccccc1,36,0.6,3,15,4,1
CCCCN(Cc1ccco1)C(=O)Cn1ncc2c(=O)oc3ccc(C)cc3c21,20,0.8,4,15,29,0.7
Cc1csc(NC(=O)C2CCCN2C(=O)Oc2ccccc2)n1 (stereo unspecified),6,0.9,8,10,12,0.9
Cc1cc(C)c(C(=O)c2ccc(C(=O)NC(C)(C)C)cc2)c(C)c1,20,0.8,-3,6,30,0.7
CCN(CC)C(=O)c1csc(Nc2ccc(C)cc2)n1,61*,0.4,-3,14,81*,0.2
O=C(NC1CCCCC1)C(c1ccc2ncccc2c1)N(Cc1ccc2c(c1)OCO2)C(=O)c1cccs1 (stereo unspecified),54*,0.5,-1,-7,47,0.5
CCc1ccc(-c2cc(C(F)(F)F)n3nc(C(=O)Nc4c(C)nn(Cc5ccc(F)cc5)c4C)cc3n2)s1,70*,0.3,4,25,42,0.6
CC1(c2ccncc2)Nc2ccccc2-c2nc3ccccc3n21 (stereo unspecified),90*,0.1,-3,6,97*,0
CCOc1ccc(OCCCC(=O)O)cc1,-17,1.2,17,-7,-18,1.2
CSC1=NCCN1C(=O)c1cccc(Br)c1,4,1,2,1,12,0.9
Cc1cccn2c(=O)c3cc(C(=O)NCCCN4CCCC4=O)n(C)c3nc12,32,0.7,16,-5,51*,0.5
Cc1cccnc1-n1c(CCN2C(=O)c3ccccc3C2=O)nc2ccccc2c1=O,7,0.9,.,.,38,0.6
CC(C)OP(=O)(OC(C)C)C(NC(=O)c1cccc([N+](=O)[O-])c1)C(N)=O (stereo unspecified),18,0.8,-1,2,6,0.9
Cc1nc2cc(N3CCN(C)CC3)c(NC(=O)Cc3ccccc3)cc2c(=O)n1Cc1ccccc1,67*,0.3,1,29,67*,0.3
Cc1cccc(CSc2nnc(-c3ccco3)n2C)c1,3,1,-19,-1,37,0.6
CC(CCO)Nc1nc2c(c(=O)n(C)c(=O)n2C)n1Cc1cccc(Br)c1 (stereo unspecified),49,0.5,-1,12,60*,0.4
COc1cccc(CN2CCN(CC(=O)Nc3ccccc3Cl)CC2)c1,35,0.6,-4,5,41,0.6
COc1ccc(OCCCC(=O)Nc2ccc3c(c2)OCCO3)cc1,86*,0.1,-12,1,76*,0.2
COc1ccc(C)cc1NC(=O)c1ccoc1C,-22,1.2,-3,20,2,1
CCOC(=O)C1CCCN(C(=O)c2cc3nc(-c4cccc(OC)c4)cc(C(F)(F)F)n3n2)C1 (stereo unspecified),84*,0.2,3,4,86*,0.1
CC1(C)Cc2c(c(-c3ccccc3)nc(N3CCOCC3)c2C(N)=O)CO1,23,0.8,-3,-9,-1,1
O=S(=O)(Nc1ccc2c(c1)OCO2)c1ccc(Br)s1,96*,0,2,12,78*,0.2
O=C1C2C(c3ccccc3)C=CC(c3ccccc3)C2C(=O)N1c1ccncc1 (stereo unspecified),82*,0.2,-5,34*,97*,0
Cc1nc2sccn2c1-c1nc(-c2cc3ccccc3o2)cs1,8,0.9,1,34*,20,0.8
CCOC(=O)c1sc2ncn(/N=C/c3ccccn3)c(=O)c2c1C,-1,1,.,.,1,1
CCCCCNC(=O)c1ccccc1SC,-29,1.3,-3,-4,59*,0.4
O=C(CCc1ccc(S(=O)(=O)N2CCOCC2)cc1)OCc1nc2ccccc2s1,25,0.7,-1,-4,-1,1
